These results are taken from publication PMC11006913.

Test in all cases: PBM; 200 nM protein, PBS
What all share (conditions): dsDNA, one strand shown

In assay [1] the target is HESX1 (Homo sapiens, UniProt Q9UBX0 95-180, R165K).
The target of assay [2] is SHOX (Homo sapiens, UniProt O15266 103-189).
The target of assay [3] is ALX4 (Homo sapiens, UniProt Q9H161 200-286, Q225E).
In assay [4] the target is HESX1 (Homo sapiens, UniProt Q9UBX0 95-180).
Assay [5] concerns the target MSX2 (Homo sapiens, UniProt P35548 130-214, R199I).
For assay [6], the target named is ALX1 (Homo sapiens, UniProt Q15699 118-204, L144V).
The target of assay [7] is ALX3 (Homo sapiens, UniProt O95076 139-225, N203Q).
In assay [8] the target is SHOX (Homo sapiens, UniProt O15266 103-189, R173C).
For assay [9], the target named is ALX1 (Homo sapiens, UniProt Q15699 118-204, L144R).
Assay [10] has as its target ALX3 (Homo sapiens, UniProt O95076 139-225).
Assay [11] concerns the target PROP1 (Homo sapiens, UniProt O75360 56-141).
Assay [12] has as its target HESX1 (Homo sapiens, UniProt Q9UBX0 95-180, R109Q).
The target of assay [13] is PROP1 (Homo sapiens, UniProt O75360 56-141, R99H).
Assay [14] concerns the target ALX3 (Homo sapiens, UniProt O95076 139-225, L168Q).
The target of assay [15] is HESX1 (Homo sapiens, UniProt Q9UBX0 95-180, P111T).
Assay [16] addresses ALX3 (Homo sapiens, UniProt O95076 139-225, L168V).
Assay [17] deals with PROP1 (Homo sapiens, UniProt O75360 56-141, F88S).
In assay [18] the target is HESX1 (Homo sapiens, UniProt Q9UBX0 95-180, F115L).
Assay [19] deals with ALX1 (Homo sapiens, UniProt Q15699 118-204).
Assay [20] concerns the target ALX3 (Homo sapiens, UniProt O95076 139-225, N203S).

Sequence of HESX1 (Homo sapiens, UniProt Q9UBX0 95-180, R109Q) (Q9UBX0 95-180 R109Q): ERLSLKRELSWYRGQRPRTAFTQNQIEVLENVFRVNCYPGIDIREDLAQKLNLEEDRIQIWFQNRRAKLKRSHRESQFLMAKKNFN
Sequence of ALX1 (Homo sapiens, UniProt Q15699 118-204, L144R) (Q15699 118-204 L144R): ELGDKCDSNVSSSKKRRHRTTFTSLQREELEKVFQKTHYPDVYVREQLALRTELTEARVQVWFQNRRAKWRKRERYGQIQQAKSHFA
Sequence of PROP1 (Homo sapiens, UniProt O75360 56-141, R99H) (O75360 56-141 R99H): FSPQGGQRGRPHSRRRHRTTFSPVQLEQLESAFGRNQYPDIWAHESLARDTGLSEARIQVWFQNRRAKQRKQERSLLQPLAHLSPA
Sequence of HESX1 (Homo sapiens, UniProt Q9UBX0 95-180) (Q9UBX0 95-180): as the sequence (Q9UBX0 95-180 R109Q) above, with Q15R counted along it
Sequence of ALX3 (Homo sapiens, UniProt O95076 139-225, L168Q) (O95076 139-225 L168Q): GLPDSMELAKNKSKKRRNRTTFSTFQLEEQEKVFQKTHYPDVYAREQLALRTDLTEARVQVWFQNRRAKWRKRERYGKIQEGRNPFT
Sequence of ALX3 (Homo sapiens, UniProt O95076 139-225, L168V) (O95076 139-225 L168V): as the sequence (O95076 139-225 L168Q) above, with Q30V counted along it
Sequence of PROP1 (Homo sapiens, UniProt O75360 56-141) (O75360 56-141): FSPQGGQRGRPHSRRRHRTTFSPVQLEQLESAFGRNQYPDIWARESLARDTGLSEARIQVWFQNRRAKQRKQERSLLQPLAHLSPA
Sequence of ALX3 (Homo sapiens, UniProt O95076 139-225, N203Q) (O95076 139-225 N203Q): as the sequence (O95076 139-225 L168Q) above, with Q30L, N65Q counted along it
Sequence of ALX1 (Homo sapiens, UniProt Q15699 118-204) (Q15699 118-204): as the sequence (Q15699 118-204 L144R) above, with R27L counted along it
Sequence of ALX4 (Q9H161 200-286 Q225E): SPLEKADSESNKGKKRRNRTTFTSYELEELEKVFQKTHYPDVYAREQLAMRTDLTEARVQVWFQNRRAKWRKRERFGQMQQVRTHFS
Sequence of PROP1 (Homo sapiens, UniProt O75360 56-141, F88S) (O75360 56-141 F88S): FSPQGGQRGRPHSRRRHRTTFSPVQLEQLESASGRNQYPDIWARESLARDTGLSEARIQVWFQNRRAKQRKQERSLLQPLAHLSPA
Sequence of SHOX (Homo sapiens, UniProt O15266 103-189) (O15266 103-189): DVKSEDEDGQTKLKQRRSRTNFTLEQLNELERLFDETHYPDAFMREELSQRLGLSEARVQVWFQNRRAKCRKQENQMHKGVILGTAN
Sequence of HESX1 (Homo sapiens, UniProt Q9UBX0 95-180, R165K) (Q9UBX0 95-180 R165K): as the sequence (Q9UBX0 95-180 R109Q) above, with Q15R, R71K counted along it
Sequence of SHOX (Homo sapiens, UniProt O15266 103-189, R173C) (O15266 103-189 R173C): as the sequence (O15266 103-189) above, with R71C counted along it
Sequence of ALX3 (Homo sapiens, UniProt O95076 139-225) (O95076 139-225): as the sequence (O95076 139-225 L168Q) above, with Q30L counted along it
Sequence of ALX1 (Homo sapiens, UniProt Q15699 118-204, L144V) (Q15699 118-204 L144V): as the sequence (Q15699 118-204 L144R) above, with R27V counted along it
Sequence of HESX1 (Homo sapiens, UniProt Q9UBX0 95-180, F115L) (Q9UBX0 95-180 F115L): as the sequence (Q9UBX0 95-180 R109Q) above, with Q15R, F21L counted along it
Sequence of HESX1 (Homo sapiens, UniProt Q9UBX0 95-180, P111T) (Q9UBX0 95-180 P111T): as the sequence (Q9UBX0 95-180 R109Q) above, with Q15R, P17T counted along it
Sequence of ALX3 (Homo sapiens, UniProt O95076 139-225, N203S) (O95076 139-225 N203S): as the sequence (O95076 139-225 L168Q) above, with Q30L, N65S counted along it
Sequence of MSX2 (P35548 130-214 R199I): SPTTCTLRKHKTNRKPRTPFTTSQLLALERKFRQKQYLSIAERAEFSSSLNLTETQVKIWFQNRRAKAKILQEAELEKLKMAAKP

AATTAGTC: the binding signal in [1] is 11.5 upbm affinity estimate (log intensity, higher = more binding, comparable within an allelic series); in assay [2], 11.7 upbm affinity estimate (log intensity, higher = more binding, comparable within an allelic series); in [3], 12.8 upbm affinity estimate (log intensity, higher = more binding, comparable within an allelic series); in [4], 11.8 upbm affinity estimate (log intensity, higher = more binding, comparable within an allelic series); in assay [5] it was 12.3 upbm affinity estimate (log intensity, higher = more binding, comparable within an allelic series); in assay [6], 11.5 upbm affinity estimate (log intensity, higher = more binding, comparable within an allelic series). For the same sequence, the binding signal in assay [7] was 8.3 upbm affinity estimate (log intensity, higher = more binding, comparable within an allelic series); in assay [8], 9.37 upbm affinity estimate (log intensity, higher = more binding, comparable within an allelic series); in assay [9], 11.1 upbm affinity estimate (log intensity, higher = more binding, comparable within an allelic series); in assay [10] it was 12.2 upbm affinity estimate (log intensity, higher = more binding, comparable within an allelic series); in [11], 11.1 upbm affinity estimate (log intensity, higher = more binding, comparable within an allelic series); in assay [12], 8.88 upbm affinity estimate (log intensity, higher = more binding, comparable within an allelic series). The binding signal in [13] is 11 upbm affinity estimate (log intensity, higher = more binding, comparable within an allelic series); in assay [14], 10.3 upbm affinity estimate (log intensity, higher = more binding, comparable within an allelic series); in assay [15], 10.4 upbm affinity estimate (log intensity, higher = more binding, comparable within an allelic series); in [16], 9.88 upbm affinity estimate (log intensity, higher = more binding, comparable within an allelic series); in [17], 7.67 upbm affinity estimate (log intensity, higher = more binding, comparable within an allelic series); in [18] it was 7.67 upbm affinity estimate (log intensity, higher = more binding, comparable within an allelic series). Also, the binding signal in assay [19] is 12.1 upbm affinity estimate (log intensity, higher = more binding, comparable within an allelic series); in assay [20], 8.39 upbm affinity estimate (log intensity, higher = more binding, comparable within an allelic series).
As for GGCAATTA, the binding signal was 12.3 upbm affinity estimate (log intensity, higher = more binding, comparable within an allelic series) in assay [1]; 11.7 upbm affinity estimate (log intensity, higher = more binding, comparable within an allelic series) in assay [2]; 12.9 upbm affinity estimate (log intensity, higher = more binding, comparable within an allelic series) in assay [3]; 12.4 upbm affinity estimate (log intensity, higher = more binding, comparable within an allelic series) in [4]; 12.9 upbm affinity estimate (log intensity, higher = more binding, comparable within an allelic series) in [5]; 11.4 upbm affinity estimate (log intensity, higher = more binding, comparable within an allelic series) in [6]. Besides, the binding signal in assay [7] was 8.35 upbm affinity estimate (log intensity, higher = more binding, comparable within an allelic series); in assay [8] it was 9.38 upbm affinity estimate (log intensity, higher = more binding, comparable within an allelic series); in [9] it was 11 upbm affinity estimate (log intensity, higher = more binding, comparable within an allelic series); in [10] it was 12.2 upbm affinity estimate (log intensity, higher = more binding, comparable within an allelic series); in assay [11], 11.1 upbm affinity estimate (log intensity, higher = more binding, comparable within an allelic series); in assay [12], 8.87 upbm affinity estimate (log intensity, higher = more binding, comparable within an allelic series). The binding signal in assay [13] was 11.3 upbm affinity estimate (log intensity, higher = more binding, comparable within an allelic series); in assay [14] it was 10.3 upbm affinity estimate (log intensity, higher = more binding, comparable within an allelic series); in assay [15] it was 10.9 upbm affinity estimate (log intensity, higher = more binding, comparable within an allelic series); in assay [16] it was 9.79 upbm affinity estimate (log intensity, higher = more binding, comparable within an allelic series); in assay [17], 7.46 upbm affinity estimate (log intensity, higher = more binding, comparable within an allelic series); in [18], 7.6 upbm affinity estimate (log intensity, higher = more binding, comparable within an allelic series). Further, the binding signal in assay [19] was 12 upbm affinity estimate (log intensity, higher = more binding, comparable within an allelic series); in [20], 8.36 upbm affinity estimate (log intensity, higher = more binding, comparable within an allelic series).
Consider CAATTAAG, for which the binding signal in assay [1] is 13 upbm affinity estimate (log intensity, higher = more binding, comparable within an allelic series); in [2] it was 12.3 upbm affinity estimate (log intensity, higher = more binding, comparable within an allelic series); in [3], 13.4 upbm affinity estimate (log intensity, higher = more binding, comparable within an allelic series); in assay [4] it was 12.9 upbm affinity estimate (log intensity, higher = more binding, comparable within an allelic series); in [5] it was 12.8 upbm affinity estimate (log intensity, higher = more binding, comparable within an allelic series); in assay [6], 11.7 upbm affinity estimate (log intensity, higher = more binding, comparable within an allelic series). Also, the binding signal in assay [7] is 8.48 upbm affinity estimate (log intensity, higher = more binding, comparable within an allelic series); in assay [8], 10.1 upbm affinity estimate (log intensity, higher = more binding, comparable within an allelic series); in assay [9], 11.4 upbm affinity estimate (log intensity, higher = more binding, comparable within an allelic series); in assay [10] it was 12.5 upbm affinity estimate (log intensity, higher = more binding, comparable within an allelic series); in assay [11], 11.6 upbm affinity estimate (log intensity, higher = more binding, comparable within an allelic series); in assay [12], 9.81 upbm affinity estimate (log intensity, higher = more binding, comparable within an allelic series). For the same sequence, the binding signal in assay [13] is 11.8 upbm affinity estimate (log intensity, higher = more binding, comparable within an allelic series); in assay [14], 10.7 upbm affinity estimate (log intensity, higher = more binding, comparable within an allelic series); in assay [15] it was 11.7 upbm affinity estimate (log intensity, higher = more binding, comparable within an allelic series); in [16], 10.2 upbm affinity estimate (log intensity, higher = more binding, comparable within an allelic series); in assay [17], 7.75 upbm affinity estimate (log intensity, higher = more binding, comparable within an allelic series); in assay [18] it was 7.88 upbm affinity estimate (log intensity, higher = more binding, comparable within an allelic series). In addition, the binding signal in [19] is 12.3 upbm affinity estimate (log intensity, higher = more binding, comparable within an allelic series); in assay [20], 8.56 upbm affinity estimate (log intensity, higher = more binding, comparable within an allelic series).
As for AAATTAAT, the binding signal in assay [1] was 11.7 upbm affinity estimate (log intensity, higher = more binding, comparable within an allelic series); in assay [2] it was 11.9 upbm affinity estimate (log intensity, higher = more binding, comparable within an allelic series); in assay [3], 13.3 upbm affinity estimate (log intensity, higher = more binding, comparable within an allelic series); in [4], 11.5 upbm affinity estimate (log intensity, higher = more binding, comparable within an allelic series); in assay [5] it was 12.2 upbm affinity estimate (log intensity, higher = more binding, comparable within an allelic series); in [6], 11.9 upbm affinity estimate (log intensity, higher = more binding, comparable within an allelic series). Further, the binding signal is 8.56 upbm affinity estimate (log intensity, higher = more binding, comparable within an allelic series) in assay [7]; 9.34 upbm affinity estimate (log intensity, higher = more binding, comparable within an allelic series) in assay [8]; 11.6 upbm affinity estimate (log intensity, higher = more binding, comparable within an allelic series) in assay [9]; 12.5 upbm affinity estimate (log intensity, higher = more binding, comparable within an allelic series) in assay [10]; 11.2 upbm affinity estimate (log intensity, higher = more binding, comparable within an allelic series) in assay [11]; 8.9 upbm affinity estimate (log intensity, higher = more binding, comparable within an allelic series) in assay [12]. Besides, the binding signal in assay [13] is 10.9 upbm affinity estimate (log intensity, higher = more binding, comparable within an allelic series); in assay [14], 10.6 upbm affinity estimate (log intensity, higher = more binding, comparable within an allelic series); in assay [15], 10.4 upbm affinity estimate (log intensity, higher = more binding, comparable within an allelic series); in assay [16] it was 10 upbm affinity estimate (log intensity, higher = more binding, comparable within an allelic series); in assay [17], 7.7 upbm affinity estimate (log intensity, higher = more binding, comparable within an allelic series); in assay [18], 7.97 upbm affinity estimate (log intensity, higher = more binding, comparable within an allelic series). The binding signal is 12.5 upbm affinity estimate (log intensity, higher = more binding, comparable within an allelic series) in [19] and 8.72 upbm affinity estimate (log intensity, higher = more binding, comparable within an allelic series) in assay [20].
